Only some compounds are listed: those with a hit (about 11% of all), similar ones and a draw of the others.
HCV inh = inhibitors of hepatitis C virus infection; Huh7.5.1 HCVcc-Cre infection, luciferase reporter, 44 h; AID 651820; Potency, µM (series often up to 41.8 µM), hits mostly inhibitors; 340,000 compounds, 3.4% hits
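Cells seeded at 1,000/well and cultured 4 h, then compounds added followed by HCVcc-Cre virus (~0.5 moi). After 44 h further culture, luciferase substrate was added, plates held 15 min at room temperature, and luminescence read for 15 sec.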
AMA1 RON2 block = inhibitors of Plasmodium falciparum AMA1-RON2 interaction | AlphaScreen AMA1-biotinylated RON2 peptide binding | Potency, µM (titrated, usually from 58.2 µM), usual class: inhibitors | 360,000 compounds, 0.2% hits; note: nearly all actives have a fitted effect of over 45% in size
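AMA1 (3D7) with his tag at 25 nM final met compounds first, then biotinylated RON2 peptide at 25 nM; detection used donor plus acceptor beads, 10 µg/mL apiece, read by AlphaScreen after 30 min at room temperature.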
Pf growth 48h = P. falciparum growth inhibition at 48 hours (one generation) | P. falciparum luciferase growth in erythrocytes, 48 h | AID 504832 | 310,000 compounds, 5.9% hits | Potency, µM (series often up to 28.7 µM), usual class: inhibitors
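Parasite viability was followed by luminescence of a genomically integrated firefly luciferase. Cultures held 0.1% parasitemia at 2% hematocrit (final), incubated under 5% CO2 at 37 C.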
Pf growth 96h = P. falciparum growth inhibition at 96 hour, primary screen for plastid delayed-death inhibitors | P. falciparum luciferase reporter growth, 96 h | Potency, µM (titrated, usually from 28.7 µM), most hits filed as inhibitors | 320,000 compounds, 6.9% hits | AID 504834
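96 h incubation, 37 C, 5% CO2, of luciferase-reporter P. falciparum-infected RBCs (2% hematocrit, 0.05% parasitemia final) with test compounds; endpoint luminescence.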
Numbers stand for hits; [ ] = dose if it differs, or a comment. Calls come from the whole dose curve; as a rule, active = well fitted curve in the direction sought with a large enough effect; inconclusive = small, poorly fitted or top-dose-only effect, or another doubt; inactive = no such curve, though single readings can be large; an effect the other way counts as inactive or inconclusive.

What do the screens show for `CCOc1ccccc1CNC(=O)CCc1cn(CC)c2ccccc12`?
HCV inh: inconclusive; AMA1 RON2 block: inactive; Pf growth 48h: 15µM; Pf growth 96h: inactive

Results for CC(C)c1ccc2oc(=O)cc(CN3CCCCC3)c2c1 ?
HCV inh: inactive; AMA1 RON2 block: inactive; Pf growth 48h: 7.4µM; Pf growth 96h: inconclusive

What do the screens show for `Cc1cc2oc(C(=O)Nc3nonc3C)c(C)c2cc1Cl`?
HCV inh: inactive; AMA1 RON2 block: inactive; Pf growth 48h: inactive; Pf growth 96h: 8.28µM

How did C=C(C)c1cccc(C(C)(C)NC(=O)Nc2ccc(OC)cc2)c1 do in these assays?
HCV inh: inactive; AMA1 RON2 block: inactive; Pf growth 48h: inactive[5.75 µM]; Pf growth 96h: inconclusive

Results for CC(=O)NC(=S)Nc1ccccc1C(=O)NC1CCCCC1 ?
HCV inh: inactive; AMA1 RON2 block: inactive; Pf growth 48h: inactive; Pf growth 96h: 8.3µM

How did CCOC(=O)c1cc2c(=O)n3ccccc3nc2n(CCOC)c1=NC(=O)c1ccncc1 do in these assays?
HCV inh: inactive; AMA1 RON2 block: inactive; Pf growth 48h: inactive; Pf growth 96h: inconclusive

How did COc1ccc2[nH]c(=O)c(CN(C(=O)NC3CCCCC3)C3CCCCC3)cc2c1 do in these assays?
HCV inh: inactive; AMA1 RON2 block: inactive; Pf growth 48h: inactive; Pf growth 96h: inconclusive

How did COC(=O)C1CCN(C2CN(Cc3ccc(C)cc3)S(=O)(=O)C2)CC1 (stereo unspecified) do in these assays?
AMA1 RON2 block: inactive

How did O=C(NCc1cccnc1)c1cc(Sc2ccc(F)cc2F)nc2ccccc12 do in these assays?
HCV inh: 10µM; AMA1 RON2 block: inactive; Pf growth 48h: inconclusive; Pf growth 96h: inactive

Results for Nc1ccc2cc3[nH]c4cc(N)ccc4c3nc2c1 ?
HCV inh: 1.6µM; AMA1 RON2 block: inactive

How did COc1ccc(CCC(=O)Nc2cc(S(C)(=O)=O)ccc2Cl)cc1 do in these assays?
Pf growth 48h: inactive; Pf growth 96h: inactive

What do the screens show for `CCOc1ccc(N2C(=O)Nc3ccccc3C2(O)C(=O)N2CCN(c3ccccn3)CC2)cc1` (stereo unspecified)?
HCV inh: inactive; AMA1 RON2 block: inactive; Pf growth 48h: inactive; Pf growth 96h: inactive

What do the screens show for `O=C(Nc1ccc(N=Nc2ccccc2)c(NC(=O)C2CCCO2)c1)C1CCCO1` (stereo unspecified)?
HCV inh: 2µM; AMA1 RON2 block: inconclusive; Pf growth 48h: inactive; Pf growth 96h: inconclusive

What do the screens show for `CC(=O)Nc1ccc(N2C(C(C)=O)=NN(c3ccc(Cl)cc3)C2c2sccc2C)cc1` (stereo unspecified)?
HCV inh: inconclusive; AMA1 RON2 block: inactive; Pf growth 48h: 9.28µM; Pf growth 96h: inconclusive

What do the screens show for `Cc1cccc(OCc2n(CC(=O)OC3CC(C)CCC3C(C)C)c3ccccc3[n+]2C)c1` (stereo unspecified)?
HCV inh: inactive; AMA1 RON2 block: inactive; Pf growth 48h: 2.3µM; Pf growth 96h: inactive

What do the screens show for `C/C(=N\NC(=O)c1ccc(NS(=O)(=O)c2cccs2)cc1)c1ccccn1`?
HCV inh: inconclusive; AMA1 RON2 block: inactive; Pf growth 48h: inconclusive; Pf growth 96h: 11.7µM

How did Fc1ccc(C2=CCN(C(c3cccs3)c3nnnn3CCc3ccccc3)CC2)cc1 (stereo unspecified) do in these assays?
HCV inh: inconclusive; AMA1 RON2 block: inactive; Pf growth 48h: inactive

Results for CCCOc1ccc(/C(O)=C2/C(=O)C(=O)N(CCOC)C2c2cccnc2)cc1 (stereo unspecified) ?
Pf growth 48h: 1.04µM; Pf growth 96h: inconclusive

What do the screens show for `CN(C(=O)C1CCC(=O)N(Cc2ccccc2F)C1)C1CCOCC1` (stereo unspecified)?
AMA1 RON2 block: inactive; Pf growth 48h: inactive; Pf growth 96h: inconclusive

What do the screens show for `CCOC(=O)[C@]12CCCC=C1N(Cc1cccc3ccccc13)C(=O)[C@H](CC(=O)N1CCN(C(=O)c3ccco3)CC1)C2`?
AMA1 RON2 block: inactive

What do the screens show for `Cc1ccc(S(=O)(=O)Nc2cc(C(=O)NCCN(C)C)ccc2N2CCCCC2)cc1`?
HCV inh: inconclusive; AMA1 RON2 block: inactive; Pf growth 48h: 9.3µM; Pf growth 96h: inconclusive

What do the screens show for `CCN(CC)CCN1C(=O)C(=O)/C(=C(/O)c2ccc(OC)cc2)C1c1ccco1` (stereo unspecified)?
HCV inh: inactive; AMA1 RON2 block: inactive; Pf growth 48h: inactive; Pf growth 96h: 0.928µM

Results for CCc1nnc(N/N=C/c2ccc(N3CCC(C)CC3)c([N+](=O)[O-])c2)n1N ?
HCV inh: inconclusive; AMA1 RON2 block: inconclusive; Pf growth 48h: inconclusive; Pf growth 96h: inactive

How did O=C1c2ccccc2NC(c2cccc(O)c2)N1c1ccccc1 (stereo unspecified) do in these assays?
HCV inh: inactive; AMA1 RON2 block: inactive; Pf growth 48h: inactive; Pf growth 96h: inactive

Results for S=C(NCc1ccccc1)N1CCN(C(=S)NCc2ccccc2)CC1 ?
HCV inh: inactive; AMA1 RON2 block: inactive; Pf growth 48h: inactive; Pf growth 96h: inactive

How did O=C(N/N=C/c1cc2c(cc1[N+](=O)[O-])OCO2)c1cccnc1 do in these assays?
HCV inh: inactive; AMA1 RON2 block: inactive; Pf growth 48h: inconclusive; Pf growth 96h: inactive

Results for CCOC(=O)c1c(NC(=O)CN2CCCCC2)sc(CN(C)C)c1-c1ccccc1 ?
HCV inh: 22.4µM; AMA1 RON2 block: inactive; Pf growth 48h: inactive; Pf growth 96h: inactive

How did COc1ccc(C(N)c2csc(Nc3nncc4ccccc34)n2)cc1 (stereo unspecified) do in these assays?
AMA1 RON2 block: inactive

What do the screens show for `Cc1ccc(CNC(=O)CCc2cn(C)c3ccccc23)cc1`?
HCV inh: inactive; AMA1 RON2 block: inactive; Pf growth 48h: inactive; Pf growth 96h: 13µM

How did COC(=O)c1cccc(C23CC4(C2)[C@H](CN(Cc2ccc(C(F)(F)F)cc2)[C@@H]4c2ccccc2)C3c2ccccc2)c1 (stereo partly specified) do in these assays?
HCV inh: inactive; AMA1 RON2 block: inactive; Pf growth 48h: inconclusive; Pf growth 96h: inconclusive

Results for Cc1ccc(CNC(=O)c2ccc(N3CCC4(CC3)CC(c3ccccc3)=NO4)c(NC(=O)c3cccc(C)c3)c2)cc1 ?
HCV inh: inactive; AMA1 RON2 block: inactive; Pf growth 48h: 4.1µM; Pf growth 96h: inconclusive

What do the screens show for `C=CCN(c1ccccc1)S(=O)(=O)c1cccc(C(=O)NCC(c2ccc(OC)cc2)N2CCCCC2)c1` (stereo unspecified)?
HCV inh: 6.31µM; AMA1 RON2 block: inactive; Pf growth 48h: 10.4µM; Pf growth 96h: inconclusive

What do the screens show for `O=C(NCCOc1ccccc1)c1cncc(Br)c1`?
HCV inh: inactive; AMA1 RON2 block: inactive; Pf growth 96h: inactive

How did C/C(=N\NC(=O)c1cccc(Br)c1)c1ccccn1 do in these assays?
HCV inh: inconclusive; AMA1 RON2 block: inactive; Pf growth 48h: 0.738µM; Pf growth 96h: inactive

What do the screens show for `COc1ccc2c(=O)c(C(=O)NCCc3ccccc3)c[nH]c2c1`?
HCV inh: inactive; AMA1 RON2 block: inactive; Pf growth 48h: inactive; Pf growth 96h: inactive

How did Cc1ccc(NS(=O)(=O)c2ccc(C(=O)N3CC(C)OC(C)C3)cc2)cc1 (stereo unspecified) do in these assays?
HCV inh: inactive; AMA1 RON2 block: inactive; Pf growth 48h: inconclusive; Pf growth 96h: 13.1µM

Screening results from PubChem BioAssay.
